From PubChem BioAssay (NCI)
Compounds without any hit were thinned out: in the full panel of roughly 79,000, 15% have a hit. A number with no mark means an inactive call. Active and inactive are the calls of the source. No stated cut-off is given here; in the data, active means growth inhibition above about 70%; inactive means the rest.

What was measured:
[1] = NCI Yeast Anticancer Drug Screen. Data for the rad52 strain (AID 147);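 further: 0% = growth of vehicle-treated control cultures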; details: S. cerevisiae rad52 mutant growth inhibition, hits give high values
Method in brief: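 Inhibition of yeast growth, referenced to vehicle controls, was the measured output for a strain with defective DNA damage repair.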

[2] = NCI Yeast Anticancer Drug Screen. Data for the wt1 strain (AID 149);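 further: 0% = growth of vehicle-treated wt1 cultures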; details: S. cerevisiae wt1 strain (SPY 50644) growth inhibition, hits give high values
Method in brief: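 Each compound is tested on wt1 yeast and the loss of growth versus vehicle gives the inhibition value.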

[3] = NCI Yeast Anticancer Drug Screen. Data for the mgt1 strain (AID 153); details: S. cerevisiae mgt1 mutant growth inhibition, hits give high values
Method in brief: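 In the mgt1 strain, test compounds were added and growth inhibition was determined relative to vehicle-treated controls.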

[4] = NCI Yeast Anticancer Drug Screen. Data for the rad50 strain (AID 155);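 further: 0% = growth of vehicle-only cultures of the same strain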; details: S. cerevisiae rad50 strain growth inhibition, hits give high values
Method in brief: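 Vehicle-treated cultures provide the reference for the growth inhibition reported for compound-exposed, repair-deficient yeast.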

[5] = NCI Yeast Anticancer Drug Screen. Data for the mec2-1 strain (AID 157); details: S. cerevisiae mec2-1 strain, hits give high values
Method in brief: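 Each compound was tested on mec2-1 yeast, a strain altered in DNA damage repair or cell cycle control. Growth inhibition is reported relative to vehicle.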

[6] = NCI Yeast Anticancer Drug Screen. Data for the rad14 strain (AID 159);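 further: 0% = growth of vehicle-treated control cultures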; details: S. cerevisiae rad14 strain growth inhibition, hits give high values
Method in brief: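 Inhibition of growth is reported for a repair-deficient yeast mutant following compound treatment, calculated relative to cultures that received vehicle.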

[7] = NCI Yeast Anticancer Drug Screen. Data for the sgs1 mgt1 strain (AID 161);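 further: 0% = growth of cultures given vehicle only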; details: S. cerevisiae sgs1 mgt1 strain, hits give high values
Method in brief: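 Read-out: growth inhibition vs vehicle controls. Cells: mutant yeast strain deficient in DNA damage repair.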

[8] = NCI Yeast Anticancer Drug Screen. Data for the CLN2oe strain (AID 163);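 further: 0% = growth of vehicle-only control cultures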; details: S. cerevisiae CLN2oe strain, hits give high values
Method in brief: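 First, the altered yeast strain was treated with each compound; second, its growth was measured; finally, inhibition was derived by comparison with vehicle controls.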

[9] = NCI Yeast Anticancer Drug Screen. Data for the cln2 rad14 strain (AID 165);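 further: 0% = growth equal to vehicle treated cultures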; details: S. cerevisiae cln2 rad14 strain, hits give high values
Method in brief: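 Test compounds were added to cln2 rad14 yeast cultures; inhibition of growth was then determined by comparison with vehicle treatment.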

[10] = NCI Yeast Anticancer Drug Screen. Data for the bub3 strain (AID 167); details: S. cerevisiae bub3 mutant strain, hits give high values
Method in brief: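 Mutant yeast screening strain plus compound; vehicle-treated cultures serve as the 0% inhibition reference.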

[11] = NCI Yeast Anticancer Drug Screen. Data for the wt2 strain (AID 169); details: S. cerevisiae wt2 strain growth inhibition, hits give high values
Method in brief: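 The panel's yeast strains carry defined changes in DNA repair or cell cycle genes. Each strain is grown with compound, and growth loss is scored relative to vehicle.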

[12] = NCI Yeast Anticancer Drug Screen. Data for the mlh1 strain (AID 171);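 further: 0% = growth of vehicle-treated control cultures of the same strain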; details: S. cerevisiae mlh1 strain growth inhibition, hits give high values
Method in brief: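 Inhibition values reflect reduced yeast growth in the presence of compound, referenced to vehicle controls, using a strain chosen for its alteration in DNA repair or cell cycle control.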

[13] = NCI Yeast Anticancer Drug Screen. Data for the sgs1 strain (AID 173);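 further: 0% = growth of vehicle-only control cultures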; details: S. cerevisiae sgs1 mutant, hits give high values
Method in brief: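 Vehicle-treated cultures served as reference for growth inhibition of a yeast strain altered in DNA damage repair or cell cycle control after compound exposure.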

[14] = NCI Yeast Anticancer Drug Screen. Data for the mlh1 rad18 strain (AID 175); details: S. cerevisiae mlh1 rad18 strain growth inhibition, hits give high values
Method in brief: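 Inhibition values reflect reduced growth of mutant yeast versus vehicle-treated controls following compound exposure; the mutations affect DNA damage repair.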

[15] = NCI Yeast Anticancer Drug Screen. Data for the rad18 strain (AID 177); details: S. cerevisiae rad18 mutant growth inhibition, hits give high values
Method in brief: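 Steps: expose repair-mutant yeast to compound; measure growth; express as inhibition relative to vehicle control.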

[16] = at 5.0 µM (retest, dose inferred, filed as 0.5)
[17] = at 50.0 µM (retest, dose inferred, filed as 5.0)

CN1C(=O)c2ccc3ccccc3c2C1=O
growth inhibition ([1]; at 1.2 µM): 7%
growth inhibition ([1]; at 3.7 µM): 11%
growth inhibition ([1]; at 11.0 µM): 35%
growth inhibition ([1]; at 33.0 µM): 53%
growth inhibition ([1]; at 100.0 µM): 68%
growth inhibition ([2]; at 1.2 µM): 2%
growth inhibition ([2]; at 3.7 µM): 3%
growth inhibition ([2]; at 11.0 µM): 17%
growth inhibition ([2]; at 33.0 µM): 25%
growth inhibition ([2]; at 100.0 µM): 25%
growth inhibition ([3]; at 1.2 µM): 1%
growth inhibition ([3]; at 3.7 µM): 1%
growth inhibition ([3]; at 11.0 µM): 20%
growth inhibition ([3]; at 33.0 µM): 18%
growth inhibition ([3]; at 100.0 µM): 25%
growth inhibition ([4]; at 1.2 µM): 12%
growth inhibition ([4]; at 3.7 µM): 32%
growth inhibition [4, 16]: 4%
growth inhibition ([4]; at 11.0 µM): 61%
growth inhibition ([4]; at 33.0 µM): 63%
growth inhibition [4, 17]: 62%
growth inhibition ([4]; at 50.0 µM): 84.5% (active)
growth inhibition ([4]; at 100.0 µM): 70% (active)
growth inhibition ([5]; at 1.2 µM): -5%
growth inhibition ([5]; at 3.7 µM): 0%
growth inhibition [5, 16]: 0%
growth inhibition ([5]; at 11.0 µM): 0%
growth inhibition ([5]; at 33.0 µM): 17%
growth inhibition [5, 17]: 29%
growth inhibition ([5]; at 50.0 µM): 41.9%
growth inhibition ([5]; at 100.0 µM): 26%
growth inhibition ([6]; at 1.2 µM): 3%
growth inhibition ([6]; at 3.7 µM): 8%
growth inhibition ([6]; at 11.0 µM): 20%
growth inhibition ([6]; at 33.0 µM): 32%
growth inhibition ([6]; at 100.0 µM): 43%
growth inhibition [7, 16]: 27%
growth inhibition [7, 17]: 54%
growth inhibition ([7]; at 50.0 µM): 43%
growth inhibition ([8]; at 1.2 µM): 3%
growth inhibition ([8]; at 3.7 µM): 6%
growth inhibition ([8]; at 11.0 µM): 18%
growth inhibition ([8]; at 33.0 µM): 21%
growth inhibition ([8]; at 100.0 µM): 27%
growth inhibition [9, 16]: -39%
growth inhibition [9, 17]: 6%
growth inhibition ([9]; at 50.0 µM): 33.4%
growth inhibition ([10]; at 1.2 µM): 6%
growth inhibition ([10]; at 3.7 µM): 8%
growth inhibition [10, 16]: 4%
growth inhibition ([10]; at 11.0 µM): 37%
growth inhibition ([10]; at 33.0 µM): 35%
growth inhibition [10, 17]: 37%
growth inhibition ([10]; at 50.0 µM): 48.8%
growth inhibition ([10]; at 100.0 µM): 32%
growth inhibition ([11]; at 1.2 µM): 2%
growth inhibition ([11]; at 3.7 µM): 3%
growth inhibition ([11]; at 11.0 µM): 12%
growth inhibition ([11]; at 33.0 µM): 24%
growth inhibition ([11]; at 100.0 µM): 39%
growth inhibition ([12]; at 1.2 µM): 2%
growth inhibition ([12]; at 3.7 µM): 3%
growth inhibition ([12]; at 11.0 µM): 22%
growth inhibition ([12]; at 33.0 µM): 29%
growth inhibition ([12]; at 100.0 µM): 27%
growth inhibition ([13]; at 1.2 µM): 0%
growth inhibition ([13]; at 3.7 µM): 1%
growth inhibition ([13]; at 11.0 µM): 14%
growth inhibition ([13]; at 33.0 µM): 25%
growth inhibition ([13]; at 100.0 µM): 42%
growth inhibition [14, 16]: -25%
growth inhibition [14, 17]: 40%
growth inhibition ([14]; at 50.0 µM): 23.3%
growth inhibition ([15]; at 1.2 µM): 6%
growth inhibition ([15]; at 3.7 µM): 15%
growth inhibition ([15]; at 11.0 µM): 45%
growth inhibition ([15]; at 33.0 µM): 39%
growth inhibition ([15]; at 100.0 µM): 35%

CCCCCCCCCCCCNC(C)=O
growth inhibition ([1]; at 1.2 µM): -5%
growth inhibition ([1]; at 3.7 µM): -7%
growth inhibition ([1]; at 11.0 µM): -8%
growth inhibition ([1]; at 33.0 µM): -12%
growth inhibition ([1]; at 100.0 µM): 54%
growth inhibition ([2]; at 1.2 µM): -6%
growth inhibition ([2]; at 3.7 µM): -6%
growth inhibition ([2]; at 11.0 µM): -8%
growth inhibition ([2]; at 33.0 µM): -7%
growth inhibition ([2]; at 100.0 µM): 9%
growth inhibition ([3]; at 1.2 µM): -2%
growth inhibition ([3]; at 3.7 µM): -6%
growth inhibition ([3]; at 11.0 µM): -5%
growth inhibition ([3]; at 33.0 µM): -14%
growth inhibition ([3]; at 100.0 µM): 14%
growth inhibition ([4]; at 1.2 µM): -10%
growth inhibition ([4]; at 3.7 µM): -8%
growth inhibition [4, 16]: -165%
growth inhibition ([4]; at 11.0 µM): 2%
growth inhibition ([4]; at 33.0 µM): 3%
growth inhibition [4, 17]: 93% (active)
growth inhibition ([4]; at 50.0 µM): 81.3% (active)
growth inhibition ([4]; at 100.0 µM): 90% (active)
growth inhibition ([5]; at 1.2 µM): 2%
growth inhibition ([5]; at 3.7 µM): -3%
growth inhibition [5, 16]: -47%
growth inhibition ([5]; at 11.0 µM): 8%
growth inhibition ([5]; at 33.0 µM): 3%
growth inhibition [5, 17]: 78% (active)
growth inhibition ([5]; at 50.0 µM): 83% (active)
growth inhibition ([5]; at 100.0 µM): 3%
growth inhibition ([6]; at 1.2 µM): -3%
growth inhibition ([6]; at 3.7 µM): 0%
growth inhibition ([6]; at 11.0 µM): -2%
growth inhibition ([6]; at 33.0 µM): 1%
growth inhibition ([6]; at 100.0 µM): 40%
growth inhibition [7, 16]: -63%
growth inhibition [7, 17]: 88% (active)
growth inhibition ([7]; at 50.0 µM): 81% (active)
growth inhibition ([8]; at 1.2 µM): -1%
growth inhibition ([8]; at 3.7 µM): -1%
growth inhibition ([8]; at 11.0 µM): 0%
growth inhibition ([8]; at 33.0 µM): -4%
growth inhibition ([8]; at 100.0 µM): -2%
growth inhibition [9, 16]: -61%
growth inhibition [9, 17]: -2%
growth inhibition ([9]; at 50.0 µM): 15.3%
growth inhibition ([10]; at 1.2 µM): -9%
growth inhibition ([10]; at 3.7 µM): -3%
growth inhibition [10, 16]: -62%
growth inhibition ([10]; at 11.0 µM): -2%
growth inhibition ([10]; at 33.0 µM): -1%
growth inhibition [10, 17]: 91% (active)
growth inhibition ([10]; at 50.0 µM): 80% (active)
growth inhibition ([10]; at 100.0 µM): 13%
growth inhibition ([11]; at 1.2 µM): -2%
growth inhibition ([11]; at 3.7 µM): -1%
growth inhibition ([11]; at 11.0 µM): -3%
growth inhibition ([11]; at 33.0 µM): -7%
growth inhibition ([11]; at 100.0 µM): 24%
growth inhibition ([12]; at 1.2 µM): 6%
growth inhibition ([12]; at 3.7 µM): -8%
growth inhibition ([12]; at 11.0 µM): -4%
growth inhibition ([12]; at 33.0 µM): -6%
growth inhibition ([12]; at 100.0 µM): 72% (active)
growth inhibition [14, 16]: -116%
growth inhibition [14, 17]: 94% (active)
growth inhibition ([14]; at 50.0 µM): 91.8% (active)
growth inhibition ([15]; at 1.2 µM): -4%
growth inhibition ([15]; at 3.7 µM): -4%
growth inhibition ([15]; at 11.0 µM): -2%
growth inhibition ([15]; at 33.0 µM): -3%
growth inhibition ([15]; at 100.0 µM): 61%
